# From PubChem
# The list is not random: actives were taken first. Their share in the collection is about 11%.
# HCV inhibitor = HCV inhibition | Huh7.5.1 HCVcc-Cre infection, luciferase reporter, 44 h | Potency, µM (highest dose often 41.8 µM), for inactives: at the highest dose activity change, negative = inhibition, hits mostly inhibitors | hit rate 3.4% among 340,000 | AID 651820
#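 Cells seeded at 1,000/well and cultured 4 h, then compounds added followed by HCVcc-Cre virus (~0.5 moi). After 44 h further culture, luciferase substrate was added, plates held 15 min at room temperature, and luminescence read for 15 sec.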
# Pf growth 96h = P. falciparum growth inhibition at 96 hour, primary screen for plastid delayed-death inhibitors | P. falciparum luciferase reporter growth, 96 h | AID 504834 | hit rate 6.9% among 320,000 | Potency, µM (titrated, usually from 28.7 µM), for the others: at the top dose activity change, negative = inhibition, most hits filed as inhibitors
#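 Compounds incubated with erythrocytes infected by luciferase-expressing P. falciparum (2% hematocrit, 0.05% parasitemia final) for 96 hours, 37 C in 5% CO2. Growth inhibition scored as decreased luciferase luminescence.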
# AMA1 RON2 block = inhibitors of Plasmodium falciparum AMA1-RON2 interaction; AlphaScreen AMA1-biotinylated RON2 peptide binding; Potency, µM (top dose mostly 58.2 µM), without a hit: at the highest dose activity change, negative = inhibition, usual class: inhibitors; hit rate 0.2% among 360,000; AID 720542;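 further: 0% = vehicle wells and -100% = peptide control; nearly all actives have a fitted effect of over 45% in size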
#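 AMA1 (3D7) with his tag at 25 nM final met compounds first, then biotinylated RON2 peptide at 25 nM; detection used donor plus acceptor beads, 10 µg/mL apiece, read by AlphaScreen after 30 min at room temperature.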
# Pf growth 48h = P. falciparum growth inhibition at 48 hours (one generation). hit rate 5.9% among 310,000. AID 504832. Potency, µM (top dose mostly 28.7 µM), for the others: at the highest dose activity change, negative = inhibition, most hits filed as inhibitors. P. falciparum luciferase growth in erythrocytes, 48 h
#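 Luminescence readout; reporter = integrated firefly luciferase in P. falciparum. RBC culture at 2% hematocrit, 0.1% parasitemia final, 37 C/5% CO2; decreased signal taken as growth inhibition.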
# AmpC detergent = AmpC beta-lactamase inhibition with detergent present; P00811; AmpC hydrolysis of nitrocefin, absorbance 480 nm, 0.01% Triton; Potency, µM (top dose mostly 114 µM), for inactives: at the top dose activity change, negative = inhibition, actives largely listed as inhibitors; hit rate 0.041% among 370,000; AID 485294;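 further: 0% = no-compound wells and -100% = no-enzyme wells; nearly all actives have a fitted effect of over 25% in size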
# Target sequence (P00811 whole entry, looked up): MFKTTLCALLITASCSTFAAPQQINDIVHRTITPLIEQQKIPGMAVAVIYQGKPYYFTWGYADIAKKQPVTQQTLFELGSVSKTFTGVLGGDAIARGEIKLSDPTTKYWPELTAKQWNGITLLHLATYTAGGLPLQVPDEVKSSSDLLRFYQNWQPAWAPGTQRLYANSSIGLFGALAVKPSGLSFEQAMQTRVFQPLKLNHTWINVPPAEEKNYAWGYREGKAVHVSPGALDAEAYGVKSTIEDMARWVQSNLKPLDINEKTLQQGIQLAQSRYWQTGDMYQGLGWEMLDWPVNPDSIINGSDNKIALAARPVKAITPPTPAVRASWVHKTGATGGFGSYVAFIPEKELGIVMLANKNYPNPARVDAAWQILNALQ
#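 AmpC (5.3 nM in the dispensed reagent) in 20 mM phosphate pH 7.0 with 0.01% (detergent screen) or 0.0001% Triton X-100 was preincubated with compounds for 15 min at room temperature. Nitrocefin was then added from an 800 uM solution, and hydrolysis was followed at 480 nm.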
# AmpC no deterg = AmpC beta-lactamase inhibition without detergent; AID 485341; hit rate 0.52% among 330,000; Potency, µM (series often up to 57.1 µM), inactives show at the highest dose activity change, negative = inhibition, hits mostly inhibitors; AmpC nitrocefin hydrolysis, absorbance 480 nm, 0.0001% Triton; P00811;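 further: plate controls were no compound for no effect and no enzyme for full effect; nearly all actives have a fitted effect of over 20% in size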
#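 20 mM phosphate pH 7.0 + 0.01% (detergent screen) or 0.0001% Triton X-100; 5.3 nM AmpC reagent; cpd preinc 15 min RT; nitrocefin (800 uM stock) to start; A480 q20 s × 4 min; Activity was normalised to no-enzyme and no-compound control wells.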
# * hit, by the source's call; u = inconclusive; x = no result given; [ ] = dose if it differs, or a comment. The call rests on the fitted dose curve; in most records, active means well fitted curve in the direction sought with a large enough effect; inconclusive means small, poorly fitted or top-dose-only effect, or another doubt; inactive means no such curve, though single readings can be large; an effect the other way counts as inactive or inconclusive. Unless noted, on the % scale 0 is the no-effect control and ±100 the full control effect; potency means the concentration at half of the fitted maximal effect.
SMILES,HCV inhibitor,Pf growth 96h,AMA1 RON2 block,Pf growth 48h,AmpC detergent,AmpC no deterg
O=C(CSc1nnc(CNC(=O)c2cccs2)o1)Nc1ccc(Cl)cc1,8%,10µM*,-3%,2%,-7%,-17%
CCOc1ccc2nc(N3CCN(C(=O)CS(=O)(=O)c4ccc(F)cc4)CC3)sc2c1,x,x,x,x,-1%,x
CCC(C)Sc1nnc(CSc2nc(C)cc(C)n2)n1C (stereo not drawn),4%,13µM*,4%,u,u,3%
N#C/C(=C\c1cn(-c2ccccc2)nc1-c1cc2ccccc2o1)c1nc2ccccc2[nH]1,3%,0.66µM*,30%,1µM*,-2%,-41%
Cc1c(C)c2ccc(OC(C)C(=O)N3CC[C@@]4(O)CCCC[C@H]4C3)c(C)c2oc1=O (stereo partly drawn),-83%,u,6%,u,12%,180%
O=C(NN=C(Cc1ccccc1)Cc1ccccc1)c1ccc(F)cc1,0%,13µM*,79%,-32%,0%,-31%
CCOC(=O)/C=C(C)\C=C\c1c[nH]c2ccccc12,u,0%,-24%,13µM*,0%,-38%
CCc1ccc(NC(=O)NCCN2CCc3ccccc3C2)cc1,-8%,2.1µM*,-6%,4%,u,-10%
CC(=O)Nc1ccc(S(=O)(=O)N2CCN(Cc3cccc([N+](=O)[O-])c3)CC2)cc1,-28%,1.7µM*,u,-5%,0%,-27%
Cc1cccc(NC(=O)CSc2nnc(CSc3nc(C)cc(C)n3)n2Cc2ccco2)c1,u,15µM*,-19%,u,u,61%
O=C(CN1CCSC1=NCc1ccccc1)c1ccc(Cl)cc1,13µM*,u,5%,-24%,10%,-7%
COc1ccccc1N1CCN(C(=O)C2CCN(S(=O)(=O)c3cccs3)CC2)CC1,x,x,x,x,15%,x
CCCC[C@]12Cc3cc(C#N)ccc3C(O1)c1c(cc(-c3ccccc3)oc1=O)O2,x,u,x,u,-10%[22.9 µM],-26%[11.4 µM]
CN(C)S(=O)(=O)c1ccc(C(=O)Nc2cccc(C(=O)O)c2)cc1,18%,x,-2%,62%,3%,x
CCOc1ccccc1N(CC(=O)Nc1ccc(OC)cc1OC)S(=O)(=O)c1ccccc1,u,-14%,0%,u,-21%,7%
CC1=C(C(=O)OC(C)C)C(c2cccc([N+](=O)[O-])c2)n2c(cc(=O)[nH]c2=S)N1 (stereo not drawn),-4%,-1%,34%,12%,-16%,35µM*
CC(C)(C)c1ccc(S(=O)(=O)N2CCC(c3nc4ccc(Cl)cc4[nH]3)CC2)cc1,u,-4%,-4%,12µM*,1%,-36%
O=C(Nc1ccc(Cl)cc1)c1ccc(-n2cnnc2)cc1,x,x,x,x,-3%,x
COc1ccccc1C(=O)Nc1ccc(S(=O)(=O)N2CCCCC2)cc1,u,u,-17%,-17%,2%,-21%
CCc1nn(CC(=O)NC(C)CC)c(=O)c2cc3c(OC)cccc3n12 (stereo not drawn),x,x,x,x,23%,x
CCOc1cc(N2CCOCC2)c(OCC)cc1NC(=O)Cc1ccccc1OC,-17%,7.4µM*,-18%,u,-2%,127%
O=c1c2ccccc2nnn1CCN1CCOCC1,0%,40%,0%,29%,-8%,-7%
Cc1ccc(N2CCN(S(=O)(=O)c3ccc(F)c(C)c3)CC2)c(C)c1,-16%,x,10%,-2%,-4%,-33%
N#C/C(=N\Nc1cccc([N+](=O)[O-])c1)C(=O)c1ccc(Br)cc1,10µM*,u,-11%,u,-7%,u
CCN(CC)S(=O)(=O)c1cccc(NC(=O)C2SC(=Nc3ccc(C)cc3C)C(C(=O)NC(C)COC)=C2N)c1 (stereo not drawn),u,3.7µM*,30%,x,-8%,40%
SMILES,HCV inhibitor,Pf growth 96h,AMA1 RON2 block,Pf growth 48h,AmpC detergent,AmpC no deterg
O=c1cc(-c2ccccc2)oc2ccccc12,u,123%,1%,95%,-6%,-11%
CC(C)c1ccc(NC(=O)c2cc(S(=O)(=O)NCC3COc4ccccc4O3)ccc2F)cc1 (stereo not drawn),u,2.9µM*,-2%[11.6 µM],u,-12%,-18%
O=C(/C=C/c1cccs1)Nc1ccc(N2CCOCC2)c(S(=O)(=O)Nc2cc(Cl)ccc2Cl)c1,u,u,-24%,-25%,3%,u
CCN(CC)CCCN(Cc1cc2cc(OC)c(OC)cc2[nH]c1=O)C(=O)Nc1ccccc1,0%,x,1%,u,3%,2%
CCOc1ccc(NC(=O)C(C)Sc2nc3ncccc3o2)cc1 (stereo not drawn),x,x,x,x,22%,x
O=C(Nc1ccccc1C(F)(F)F)c1cc(-c2cccc(O)c2)on1,-1%,10µM*,25%,11%,3%,1%
COc1ccc(-n2nnnc2SCC(=O)NCCc2ccccc2)cc1,x,x,x,x,-2%,x
Cc1ccc(N(C(=O)c2snc(C(N)=O)c2N)C(C(=O)NC2CCCC2)c2ccco2)cc1 (stereo not drawn),-21%,15%,14%,13µM*,1%,29%
COc1ccc(C(=O)NC(Nc2ccc(C)cc2)C(Cl)(Cl)Cl)cc1 (stereo not drawn),u,41%,-18%,u,-11%,-29%
O=C(NCc1cccs1)C1CCCN(c2nc3ccccc3o2)C1 (stereo not drawn),-23%,5.2µM*,8%,u,-12%,27%
CCOc1ccc(CCNC(=O)c2cnc3c(-c4ccc(F)cc4)c(C)nn3c2C)cc1OCC,x,x,x,x,5%,x
CCOc1nc(Nc2ccc(OC)c(Cl)c2)nc(OCC)n1,u,13µM*,-19%,x,u,-20%
Cc1c(Cl)cccc1NC(=O)CSc1ncc(S(=O)(=O)c2ccc(C(C)C)cc2)c(=O)[nH]1,x,x,x,x,3%,x
COc1ccc(NC(NC(=O)c2ccc(OC)cc2)C(Cl)(Cl)Cl)cc1 (stereo not drawn),u,4.1µM*,-24%,u,5%,-23%
O=C(CCl)N1c2ccccc2Oc2ccc3ccccc3c21,u,x,-26%,x,x,x
CC(C)CNS(=O)(=O)c1ccc(CCC(=O)N2CCOCC2)cc1,14%,x,-10%,-8%,4%,0.22µM*
Cc1nnc(N2CCCC(C(=O)Nc3cccc(C(F)(F)F)c3)C2)c2nn(-c3ccccc3)c(C)c12 (stereo not drawn),x,x,x,x,6%,x
